A short description of assay [1]: Stat Signaling Pathway (AID 446; active = well fitted curve in either direction with a large enough effect, not every such curve was filed as active;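 also: ME-180 cervical cancer cells given 40 pM IL-6 alongside compound; SIE-controlled beta-lactamase reporter measured as 460/530 nm FRET emission ratio; % is scaled to controls: 0 for no effect and ±100 for the full control effect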). The method, boiled down: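 Reporter line: ME-180 cervical carcinoma, SIE-beta-lactamase. Treatment: compound with 40 pM IL-6, 5 hrs, 37 C, in low-serum OPTI-MEM with 10 mM HEPES pH 7.3. Detection: 460/530 nm fluorescence.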
The target in assay [2] is Mitogen-activated protein kinase 10 (Mus musculus) (UniProt Q61831). Kind of assay: JNK3 AlphaScreen Assay (AID 530; active = well fitted curve in either direction with a large enough effect, not every such curve was filed as active;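 also: kinase came from lysate of stimulated human HepG2 cells; signal reports phosphorylation of biotinylated GST-cJun 1-79 at Ser73 with 10 µM ATP; % is scaled to controls: 0 for no effect and ±100 for the full control effect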). The method, boiled down: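 Pre-activated (IL-1β/TNFα) JNK3 in HepG2 lysates phosphorylates biotin-GST-cJun(1-79), 10 uM ATP; anti-phospho-cJun(Ser73) AlphaScreen read at room temperature, pH 7.6 Tris buffer. Compounds pre-incubated 15 min as titrations.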
(Bead proximity is the source of the signal in Alpha formats.)

For assay [3], the target named is 3',5'-cyclic-AMP phosphodiesterase 4B (Homo sapiens) (UniProt Q07343). As to the kind of experiment: qHTS Assay for Inhibitors of PDE-IV (AID 607; active = well fitted activation curve with a large enough effect in the main read-out, with a control signal flat, not every such curve was filed as active; also: % of control where 0% means no effect). The method, boiled down: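 Cell-based read-out of cAMP via a modified cyclic nucleotide-gated channel and membrane potential dye (535/590 nm) in HEK293 cells expressing PDE4 endogenously. Compounds tested up to 22.9 uM final; 100 uM RO 20-1724 reference.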
Chain of 3',5'-cyclic-AMP phosphodiesterase 4B (Homo sapiens) (Q07343 whole entry, looked up): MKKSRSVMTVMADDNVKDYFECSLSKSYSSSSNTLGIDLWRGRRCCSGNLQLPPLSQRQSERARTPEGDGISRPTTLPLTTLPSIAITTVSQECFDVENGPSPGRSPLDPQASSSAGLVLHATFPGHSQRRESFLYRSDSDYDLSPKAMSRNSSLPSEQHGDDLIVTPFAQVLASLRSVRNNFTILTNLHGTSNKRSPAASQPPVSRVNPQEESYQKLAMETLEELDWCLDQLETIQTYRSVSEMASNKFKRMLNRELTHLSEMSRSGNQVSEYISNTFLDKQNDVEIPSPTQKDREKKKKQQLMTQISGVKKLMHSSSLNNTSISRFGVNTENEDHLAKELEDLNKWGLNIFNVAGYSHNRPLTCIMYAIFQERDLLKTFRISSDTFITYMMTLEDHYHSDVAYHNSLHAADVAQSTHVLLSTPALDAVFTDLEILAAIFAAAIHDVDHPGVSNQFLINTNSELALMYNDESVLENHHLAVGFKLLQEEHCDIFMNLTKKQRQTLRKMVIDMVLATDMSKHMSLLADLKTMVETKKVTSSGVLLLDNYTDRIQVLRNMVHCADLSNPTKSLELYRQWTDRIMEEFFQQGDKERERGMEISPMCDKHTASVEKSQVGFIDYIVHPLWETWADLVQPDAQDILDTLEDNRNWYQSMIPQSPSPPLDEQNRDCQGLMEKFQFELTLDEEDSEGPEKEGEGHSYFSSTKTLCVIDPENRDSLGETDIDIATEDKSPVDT

In assay [4] the target is Cytochrome P450 1A2 (Homo sapiens) (UniProt P05177). Kind of assay: p450-cyp1a2 (AID 410; calls by dose curve; also: potency is read from the fitted curve at half-maximal effect). The method, boiled down: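 20nM CYP1A2 with 100uM Luciferin-ME (at Km) in 100mM KPO4; compound preincubated 10 min, NADPH regeneration added, 60 min at room temperature. Luciferin quantified by luminescence after detection reagent; normalized to 57 uM furafylline.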
Chain of Cytochrome P450 1A2 (Homo sapiens) (P05177 whole entry, looked up): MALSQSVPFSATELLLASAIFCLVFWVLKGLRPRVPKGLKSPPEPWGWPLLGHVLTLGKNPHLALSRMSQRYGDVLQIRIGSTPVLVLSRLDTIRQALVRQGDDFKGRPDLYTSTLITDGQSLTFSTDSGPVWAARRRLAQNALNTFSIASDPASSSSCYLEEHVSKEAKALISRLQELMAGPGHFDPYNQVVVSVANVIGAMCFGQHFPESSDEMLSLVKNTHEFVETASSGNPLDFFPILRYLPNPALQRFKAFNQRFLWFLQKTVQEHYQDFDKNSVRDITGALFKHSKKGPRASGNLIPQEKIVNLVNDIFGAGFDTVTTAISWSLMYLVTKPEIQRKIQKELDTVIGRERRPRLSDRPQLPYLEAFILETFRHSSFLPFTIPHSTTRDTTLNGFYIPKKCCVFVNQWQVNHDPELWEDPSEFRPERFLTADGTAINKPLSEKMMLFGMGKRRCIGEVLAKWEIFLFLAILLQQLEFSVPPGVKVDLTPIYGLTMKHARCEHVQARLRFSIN
The target of assay [5] is Glucocorticoid receptor (Homo sapiens) (UniProt P04150). Kind of assay: GR-GFP Redistribution (AID 450;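 active = compounds whose dose series gives a full or clear partial fitted curve of increased nuclear translocation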; also: potency is read from the fitted curve at half-maximal effect). The note with it: U2OS GR-GFP nuclear translocation, laser cytometry, 2 h.
Chain of Glucocorticoid receptor (Homo sapiens) (P04150 whole entry, looked up, the tested form may be a part): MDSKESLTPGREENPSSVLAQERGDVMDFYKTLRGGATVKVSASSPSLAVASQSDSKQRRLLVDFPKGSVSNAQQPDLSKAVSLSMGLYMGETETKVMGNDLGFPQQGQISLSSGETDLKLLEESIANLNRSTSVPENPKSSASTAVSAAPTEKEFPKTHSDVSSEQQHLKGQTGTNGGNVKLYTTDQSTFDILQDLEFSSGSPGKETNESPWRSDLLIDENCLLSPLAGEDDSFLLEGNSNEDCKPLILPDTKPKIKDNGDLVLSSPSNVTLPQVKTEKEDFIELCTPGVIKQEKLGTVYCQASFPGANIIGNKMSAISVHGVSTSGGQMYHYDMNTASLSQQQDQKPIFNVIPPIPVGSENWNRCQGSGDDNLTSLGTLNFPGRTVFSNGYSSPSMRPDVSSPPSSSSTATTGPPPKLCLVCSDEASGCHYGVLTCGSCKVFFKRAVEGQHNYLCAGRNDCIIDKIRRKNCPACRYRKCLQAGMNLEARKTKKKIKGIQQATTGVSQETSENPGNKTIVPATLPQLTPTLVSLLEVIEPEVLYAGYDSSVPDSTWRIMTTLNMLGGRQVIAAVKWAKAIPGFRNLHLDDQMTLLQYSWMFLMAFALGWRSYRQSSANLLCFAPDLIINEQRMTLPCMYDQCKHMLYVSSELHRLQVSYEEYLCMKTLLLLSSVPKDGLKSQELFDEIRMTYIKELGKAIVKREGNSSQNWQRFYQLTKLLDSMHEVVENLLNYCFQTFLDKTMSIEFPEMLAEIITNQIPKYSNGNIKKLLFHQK
Assay [6] shares this target. Kind of assay: GR-EFC Redistribution (AID 451; calls by dose curve; also: potency is read from the fitted curve at half-maximal effect). As to conditions: CHO-K1 GR-EFC translocation, beta-gal luminescence, 2 h. The method, boiled down: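 CHO-K1 cells expressing nuclear EA and GR-ED fragments of b-gal; compounds titrated up to 46 uM final, 2 h at 37 C. GR nuclear translocation read as complemented b-gal luminescence after 1 h RT detection.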
In assay [7] the target is Cytochrome P450 3A4 (Homo sapiens) (UniProt P08684). Kind of assay: qHTS Assay for Inhibitors and Substrates of Cytochrome P450 3A4 (AID 884). Also: % is scaled to controls: 0 for no effect and ±100 for the full control effect; nearly all actives have a fitted effect of over 50% in size. Put shortly: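 20 nM human CYP3A4 with 25 uM Luciferin-PPXE (at KM) in 200 mM KPO4, preincubated 10 min with compound; NADPH regeneration started a 60 min RT reaction. Luciferin detected by luminescence, normalized to 57 uM ketoconazole as full inhibition.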
Chain of Cytochrome P450 3A4 (Homo sapiens) (P08684 whole entry, looked up): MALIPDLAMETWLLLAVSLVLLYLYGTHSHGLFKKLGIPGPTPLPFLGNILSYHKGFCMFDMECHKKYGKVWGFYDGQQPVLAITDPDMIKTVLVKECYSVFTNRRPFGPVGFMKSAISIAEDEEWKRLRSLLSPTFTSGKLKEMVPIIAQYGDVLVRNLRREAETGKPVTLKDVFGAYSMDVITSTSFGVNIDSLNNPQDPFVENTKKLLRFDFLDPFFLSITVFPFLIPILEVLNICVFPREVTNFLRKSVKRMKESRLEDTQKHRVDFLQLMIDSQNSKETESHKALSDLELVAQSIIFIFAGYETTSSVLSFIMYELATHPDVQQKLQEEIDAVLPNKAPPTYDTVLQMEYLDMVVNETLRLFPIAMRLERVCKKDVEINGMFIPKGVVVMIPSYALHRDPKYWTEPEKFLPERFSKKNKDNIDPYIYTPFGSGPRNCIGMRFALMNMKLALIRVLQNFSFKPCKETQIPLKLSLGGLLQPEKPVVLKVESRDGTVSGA
A general note: In qHTS, concentration-response curves come from the screen itself.

In assay [8] the target is Cytochrome P450 2D6 (Homo sapiens) (UniProt P10635). As to the kind of experiment: qHTS Assay for Inhibitors and Substrates of Cytochrome P450 2D6 (AID 891). Also: nearly all actives have a fitted effect of over 60% in size. Also: potency is read from the fitted curve at half-maximal effect.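 As to activity change, negative = inhibition: luciferin methyl ether substrate demethylated by CYP2D6 with NADPH regeneration; % is scaled to controls: 0 for no effect and ±100 for the full control effect.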 Put shortly: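 Human CYP2D6 (5 nM) with 30 uM Luciferin-ME EGE (at Km) in 100 mM KPO4, compound preincubated 10 min, then NADPH regeneration system for 60 min at room temperature. Luciferin read by luminescence; normalized to 1.43 uM quinidine.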
Chain of Cytochrome P450 2D6 (Homo sapiens) (P10635 whole entry, looked up): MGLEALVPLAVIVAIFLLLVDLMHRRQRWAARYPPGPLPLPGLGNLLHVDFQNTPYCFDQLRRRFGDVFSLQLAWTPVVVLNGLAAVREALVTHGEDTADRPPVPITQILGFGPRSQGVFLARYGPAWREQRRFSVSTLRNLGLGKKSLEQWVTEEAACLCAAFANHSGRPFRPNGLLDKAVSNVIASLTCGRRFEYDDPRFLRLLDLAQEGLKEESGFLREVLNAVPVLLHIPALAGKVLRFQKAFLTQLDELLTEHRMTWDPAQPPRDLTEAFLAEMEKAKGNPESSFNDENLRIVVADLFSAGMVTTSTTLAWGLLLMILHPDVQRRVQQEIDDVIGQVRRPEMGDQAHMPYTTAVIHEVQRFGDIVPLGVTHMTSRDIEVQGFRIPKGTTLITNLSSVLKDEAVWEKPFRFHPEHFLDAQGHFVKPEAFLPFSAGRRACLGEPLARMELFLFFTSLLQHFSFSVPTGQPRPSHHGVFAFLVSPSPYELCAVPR

Assay [9] addresses DNA dC->dU-editing enzyme APOBEC-3G (Homo sapiens) (UniProt Q9HC16). Kind of assay: qHTS for inhibitors of Vif-A3G interactions: Validation (AID 588379). Also: 0% is about no effect. The method, boiled down:
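HeLa cells stably expressing Vif and A3G-eYFP, 700 cells/well, incubated overnight at 37 deg C, then exposed to compound overnight at 37 deg C. Inhibition of Vif-mediated degradation read as increased yellow fluorescence (Ex 488/Em 500-530) by laser-scanning cytometry.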

Assay [10] can be described thus: NFAT Signaling Pathway (AID 444; active = well fitted curve in either direction with a large enough effect, not every such curve was filed as active;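 also: carbachol stimulus at about its EC50 of 1 µM final; % is scaled to controls: 0 for no effect and ±100 for the full control effect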). As to conditions: Jurkat NFAT-bla M1, carbachol, beta-lactamase ratio, 5 h; at 17.2 µM (top of the series) unless noted. Put shortly: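 Jurkat cells with NFAT-driven β-lactamase reporter and co-expressed M1 receptor, stimulated with carbachol (final 1 uM, ~EC50), compound titration, 5 h at 37 °C. CCF4 loaded 1 h at RT; 460/530 nm ratio gave %activity and AC50.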

Assay [11] deals with Luciferin 4-monooxygenase (Photinus pyralis) (UniProt P08659). Kind of assay: Biochemical firefly luciferase enzyme assay for NPC (AID 624030).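 Also: purified P. pyralis luciferase at 10 nM with luciferin and ATP substrate; 0% = DMSO and -100% = full luciferase inhibition by PTC124 control; nearly all actives have a fitted effect of over 70% in size.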 Put shortly: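 Purified P. pyralis luciferase at 10 nM in 50 mM Tris Acetate (final), luminescence read within 5 minutes of enzyme addition to compounds. Activity normalised to PTC124 versus DMSO; concentration-response curves classed by r2, magnitude and activity.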
Chain of Luciferin 4-monooxygenase (Photinus pyralis) (P08659 whole entry, looked up): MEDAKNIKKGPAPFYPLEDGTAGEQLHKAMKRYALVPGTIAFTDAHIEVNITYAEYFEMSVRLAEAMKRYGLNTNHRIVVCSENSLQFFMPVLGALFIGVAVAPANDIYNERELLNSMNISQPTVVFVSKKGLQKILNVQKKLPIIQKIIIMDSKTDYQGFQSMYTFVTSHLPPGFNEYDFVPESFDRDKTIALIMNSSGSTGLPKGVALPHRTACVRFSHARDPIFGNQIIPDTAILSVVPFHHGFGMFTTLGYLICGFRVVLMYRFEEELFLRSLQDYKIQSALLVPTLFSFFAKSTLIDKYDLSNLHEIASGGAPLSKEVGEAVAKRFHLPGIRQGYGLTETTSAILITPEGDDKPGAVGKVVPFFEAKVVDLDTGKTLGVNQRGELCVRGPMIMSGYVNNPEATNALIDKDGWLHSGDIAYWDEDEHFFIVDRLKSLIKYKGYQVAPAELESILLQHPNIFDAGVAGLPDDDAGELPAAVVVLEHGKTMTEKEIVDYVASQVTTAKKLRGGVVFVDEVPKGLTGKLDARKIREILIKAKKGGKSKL

Assay [12] can be described thus: S16 Schwann cell viability assay (CellTiter-Glo assay) (AID 624031).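 Also: native untransfected S16 rat Schwann cells; cellular ATP luminescence as a viability measure; plate controls were DMSO-treated cells for no effect and cell-free wells for full effect; nearly all actives have a fitted effect of over 70% in size.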 The method, boiled down:
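Concentration-effect curves come from CellTiter-Glo luminescence of S16 rat Schwann cells after 24 h compound exposure. Each reading was normalized to DMSO wells (0%) and wells without cells, and curves were ranked by r2 and response magnitude.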
(Cellular ATP, detected with luciferase, serves as a proxy for viable cell number.)

The subject of assay [13] is DFO2036. As to the kind of experiment: qHTS profiling for inhibitors of Plasmodium falciparum proliferation (AID 504749). Also: nearly all actives have a fitted effect of over 60% in size. Also: potency is read from the fitted curve at half-maximal effect. The note with it: P. falciparum in erythrocytes, SYBR Green DNA, 72 h; series mostly up to 12.8 µM. The method, boiled down: (§1)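 P. falciparum-infected erythrocytes (0.3% parasitemia, 2.5% hematocrit) incubated with compound 72 h at 37 C, 5% CO2. Parasite DNA detected by SYBR Green after lysis, overnight at room temperature; normalised to 0.29 uM artemisinin and DMSO.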

A short description of assay [14]: S16 Schwann cell PMP22 intronic element firefly luciferase assay (AID 624032).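 Also: plate controls were DMSO for no effect and PTC124 positive control mean for full effect; nearly all actives have a fitted effect of over 30% in size.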 Put shortly: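 Rat S16 Schwann cells stably carrying firefly luciferase driven by a PMP22 intronic element, in 10% FBS, treated 24 h at 37 C. ONE-Glo luminescence normalized to PTC124 control and DMSO (0%); curves classed by r2, magnitude and activity.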
For assay [15], the system named is 7G8. As to the kind of experiment: qHTS profiling for inhibitors of Plasmodium falciparum proliferation (AID 504749). Also: nearly all actives have a fitted effect of over 60% in size. Also: potency is read from the fitted curve at half-maximal effect. As to conditions: P. falciparum in erythrocytes, SYBR Green DNA, 72 h; series mostly up to 12.8 µM. The method, boiled down: as §1
Assay [16] deals with CP215. The assay is described as above. The note with it: P. falciparum in erythrocytes, SYBR Green DNA, 72 h; series mostly up to 12.8 µM. Put shortly: as §1
The test system of assay [17] is DIV14. Described as above. As to conditions: P. falciparum in erythrocytes, SYBR Green DNA, 72 h; series mostly up to 12.8 µM. Put shortly: as §1
For assay [18], the system named is GB4. The assay is described as above. As to conditions: P. falciparum in erythrocytes, SYBR Green DNA, 72 h; series mostly up to 12.8 µM. Put shortly:
as §1

For assay [19], the system named is W2. The description is as above. As to conditions: P. falciparum in erythrocytes, SYBR Green DNA, 72 h; series mostly up to 12.8 µM. The method, boiled down: as §1
The target of assay [20] is Cytochrome P450 3A4 (Homo sapiens) (UniProt P08684). Kind of assay: qHTS Assay for Activators of Cytochrome P450 3A4 (AID 885). Also: nearly all actives have a fitted effect of over 65% in size. Put shortly:
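Signal was normalized against complete inhibition by 57 uM ketoconazole. The reaction used 20nM CYP3A4 with 25uM Luciferin-PPXE, 10-min compound preincubation and a 60-min NADPH-supported step at RT.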

Values joined by “and” are separate entries in the source; they are usually repeats but may differ in a detail not shown here. Identical values can stand only once. A number with no mark means an inactive call. Inconclusive results are not listed. Active and inactive are the calls of the source. Unless noted, calls follow the shape of the dose curve; as a rule, active = well fitted curve in the direction sought with a large enough effect; inconclusive = small, poorly fitted or top-dose-only effect, or another doubt; inactive = no such curve, though single readings can be large; an effect the other way counts as inactive or inconclusive.

Chain of DNA dC->dU-editing enzyme APOBEC-3G (Homo sapiens) (Q9HC16 whole entry, looked up): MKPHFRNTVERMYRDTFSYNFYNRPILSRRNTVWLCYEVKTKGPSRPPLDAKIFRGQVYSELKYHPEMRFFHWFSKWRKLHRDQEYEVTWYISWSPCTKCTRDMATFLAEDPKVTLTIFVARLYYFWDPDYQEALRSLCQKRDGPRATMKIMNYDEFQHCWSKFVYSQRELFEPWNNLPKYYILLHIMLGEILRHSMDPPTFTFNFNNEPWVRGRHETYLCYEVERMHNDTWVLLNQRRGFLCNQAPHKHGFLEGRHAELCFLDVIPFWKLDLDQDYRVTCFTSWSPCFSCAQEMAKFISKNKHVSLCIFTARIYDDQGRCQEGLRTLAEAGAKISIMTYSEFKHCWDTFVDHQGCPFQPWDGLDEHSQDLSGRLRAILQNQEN

For the compound `OCCOCCN1CCN([C@@H](c2ccccc2)c2ccc(Cl)cc2)CC1`, the call in assay [1] and in [3] was inactive. For the same compound, in assay [2], the Potency result was “inactive”.

For `COc1cc2ccc(=O)oc2c(O)c1O`, the results for the Potency in assay [4], in assay [5] and in [6] were 12.6 µM (active), more than 46 µM and more than 46 µM, respectively. Besides, the result in assay [3] and in assay [9] was inactive. Also, the Potency result in [7] and in assay [8] was “inactive” throughout.

For the compound `CCO[C@H]1O[C@@H]([C@H](COCc2ccccc2)OCc2ccccc2)[C@@H](OCc2ccccc2)[C@H]1O`, the activity change, negative = inhibition in assay [10] was -29.7%. Further, the result in assay [1], in [3] and in assay [12] was inactive. Besides, the Potency in assay [5] and in assay [6] was more than 20.6 µM in each case. For the same compound, the Potency entry in assay [2], in assay [11] and in [13] was “inactive” each time.

With `C=C(C)[C@H]1CC[C@]2(C(=O)O)CC[C@]3(C)[C@@H](CC[C@H]4[C@@]5(C)CC[C@@H](O)C(C)(C)[C@@H]5CC[C@@]43C)[C@H]12`, the Potency result in [4] and in [2] was “inactive” each time. Further, the activity change, negative = inhibition in [10] was -3.55%. In addition, the Potency in assay [5] is more than 20.6 µM.

For `C1CCC(C(C[C@@H]2CCCCN2)C2CCCCC2)CC1`, the Potency in assay [4] was 6.31 µM (active); in assay [5] it was more than 20.6 µM; in assay [6], more than 20.6 µM; in assay [8], 501 nM (active). In addition, the result in assay [1] was inactive. For the same compound, in assay [2], the Potency entry is “inactive”.

Consider `CCC(=O)[C@@]1(C)[C@H](C)C[C@@H]2[C@@H]3CCC4=CC(=O)C=C[C@@]4(C)[C@H]3[C@H](O)C[C@]21C`, for which the Potency result in assay [4], in assay [2], in assay [14], in assay [16], in assay [17] and in [18] was “inactive” in each case. In addition, the compound was called inactive in [1], in assay [3] and in assay [12]. Also, the Potency in assay [5] was 0.000592 µM (active); in assay [6], 0.00311 µM (active); in assay [15] it was 2 µM (active); in [19], 5.1 µM (active).

For the compound `C[C@@H](CN1c2ccccc2Sc2ccccc21)N(C)C`, the call in assay [1] and in assay [3] was inactive. The Potency result in [2] is “inactive”. Further, the Potency in assay [8] is 2 µM (active) and 316 nM (active).

Regarding `Nc1ncnc2c1nc(Br)n2[C@H]1O[C@H]2COP(=O)(O)O[C@H]2[C@@H]1O`, the Potency in assay [5] and in [6] was more than 46 µM in each case. Besides, the compound was classed as inactive in assay [9].

`C=C(C)[C@H]1CC[C@]2(CO)CC[C@]3(C)[C@@H](CC[C@H]4[C@@]5(C)CC[C@@H](O)C(C)(C)[C@@H]5CC[C@@]43C)[C@H]12`: the activity change, negative = inhibition in [10] is -4.45%. The outcome in assay [1] and in assay [3] was inactive. The Potency in assay [5] and in assay [6] was more than 20.6 µM each time. In addition, the Potency entry in [2] was “inactive”.

Regarding `COc1ccc2c(c1)N(C[C@@H](C)CN(C)C)c1ccccc1S2`, the compound was called inactive in assay [1] and in [3]. In addition, the Potency is more than 20.6 µM in assay [5], more than 20.6 µM in [6], 63.1 nM (active) in [8] and 3.55 µM (active) in assay [15]. Also, the Potency result in assay [2], in assay [20], in assay [11] and in assay [16] was “inactive” in each case.

For `CCN(CC)CCOC(=O)[C@@H](c1ccccc1)C1CCCCC1`, the compound was classed as inactive in [1]. The Potency in [5] is more than 20.6 µM; in assay [6] it was more than 20.6 µM; in [8], 631 nM (active). For the same compound, the Potency result in [2] and in assay [20] was “inactive” throughout.

The values above are taken from PubChem BioAssay (NCATS).
